This is an account of results in PubChem BioAssay (Tox21).

Several values for one entry are separate records, joined by “and”; a condition that tells them apart may be missing. Identical values can stand only once. Results filed as inconclusive are left out. Activity calls are given as the source filed them. Unless noted, calls come from the whole dose curve; as a rule, active = well fitted curve in the direction sought with a large enough effect in the repeat runs; inconclusive = weak or mixed curves; inactive = no such curve, though single readings can be large; an effect the other way counts as inactive or inconclusive.

A short description of test [1]: qHTS RealTime-Glo MT Cell Viability Assay in HEK293 cells - 0 hour (AID 1224880). Note: top concentration of the series differs between compounds; nearly all actives have a fitted effect of over 45% in size. The method in brief:
(§1)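 600 HEK293 cells per well, dispensed already mixed with RealTime-Glo MT reagents. Compound dosing came 5 h later. The same wells were read for luminescence at 0, 8, 16, 24, 32 and 40 h of exposure at 37 C.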

The nature of test [2]: A CellTox Green Cytotoxicity Assay to monitor cytotoxicity in HEK293 cells - 32 hour (AID 1224881). Note: nearly all actives have a fitted effect of over 40% in size. The method in brief:
(§2)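 Dead-cell fluorescence measured kinetically: asymmetric cyanine dye, HEK293, 600 cells/well, 5 h settle, 23 nL cpd/DMSO, 37 C, reads 0–40 h every 8 h.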

Test [3] in a line: A CellTox Green Cytotoxicity Assay to monitor cytotoxicity in HepG2 cells - 0 hour (AID 1224882). Note: nearly all actives have a fitted effect of over 35% in size. Summed up:
(§3)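 First, HepG2 cells (600/well) mixed with reagent were plated; second, after 5 h at 37 C they received compounds via pintool; third, fluorescence was measured at 0 h through 40 h at 8 h intervals.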

Test [4] in a line: A CellTox Green Cytotoxicity Assay to monitor cytotoxicity in HepG2 cells - 32 hour (AID 1224883). Note: nearly all actives have a fitted effect of over 50% in size. Summed up:
as §3

Test [5] can be described thus: A CellTox Green Cytotoxicity Assay to monitor cytotoxicity in HEK293 cells - 8 hour (AID 1224884). Note: nearly all actives have a fitted effect of over 35% in size. Summed up: as §2
Test [6] in a line: qHTS RealTime-Glo MT Cell Viability Assay in HEK293 cells - 8 hour (AID 1224887). Note: top concentration of the series differs between compounds; nearly all actives have a fitted effect of over 50% in size. Summed up: as §1
On the technique in general: In qHTS, concentration-response curves come from the screen itself.

Test [7] in a line: A CellTox Green Cytotoxicity Assay to monitor cytotoxicity in HEK293 cells - 16 hour (AID 1224888). Note: nearly all actives have a fitted effect of over 35% in size. Summed up: as §2
A short description of test [8]: qHTS RealTime-Glo MT Cell Viability Assay in HepG2 cells - 0 hour (AID 1224889). Note: nearly all actives have a fitted effect of over 50% in size. The method in brief: (§4)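 HepG2 cells were seeded at 600 cells/well together with NanoLuc luciferase and a cell-permeant prosubstrate, preincubated 5 h at 37 C/5% CO2, then pin-dosed with compounds in DMSO. Nonlytic luminescence from viable cells was read at each time point.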
Test [9] in a line: A CellTox Green Cytotoxicity Assay to monitor cytotoxicity in HepG2 cells - 8 hour (AID 1224890). Note: nearly all actives have a fitted effect of over 45% in size. The method in brief: as §3
A short description of test [10]: qHTS assay to identify small molecule antagonists of the estrogen receptor alpha (ER-alpha) signaling pathway using the BG1 cell line in the presence of 0.1 nM 17-beta-estradiol - cell viability counter screen (AID 1259241). Note: nearly all actives have a fitted effect of over 40% in size. Note: potency is the fitted concentration of half-maximal effect. Summed up: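 Cytotoxicity counter-screen: live-cell protease activity measured by fluorescence (30 min reagent step) in the same wells. Cells were VM7Luc4E2 with endogenous ER-alpha and ERE-driven luciferase, treated 22 hr at 37C alongside 0.1 nM 17beta-estradiol final.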

Test [11] can be described thus: qHTS assay to identify small molecule antagonists of the androgen receptor (AR) signaling pathway using the MDA cell line in the presence of 0.5 nM R1881 - cell viability counter screen (AID 1259242). Note: nearly all actives have a fitted effect of over 45% in size. Summed up:
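qHTS format. MDA-kb2 (MMTV-luc, AR/GR responsive) + cpd + 0.5 nM R1881 final, 16 hr 37C/0% CO2 → CellTiter-Fluor 30 min → fluorescence intensity.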

In test [12] the target is Androgen receptor (Homo sapiens) (UniProt P10275). Briefly: qHTS assay to identify small molecule antagonists of the androgen receptor (AR) signaling pathway using the MDA cell line in the presence of 0.5 nM R1881 (AID 1259243). Note: nearly all actives have a fitted effect of over 50% in size. Summed up: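 Antagonist mode quantitative HTS in MDA-kb2 MMTV-luciferase cells, agonist R1881 at 0.5 nM final, 16 hr exposure at 37C and 0% CO2, luminescent detection.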
Androgen receptor (Homo sapiens), sequence (P10275 whole entry, looked up): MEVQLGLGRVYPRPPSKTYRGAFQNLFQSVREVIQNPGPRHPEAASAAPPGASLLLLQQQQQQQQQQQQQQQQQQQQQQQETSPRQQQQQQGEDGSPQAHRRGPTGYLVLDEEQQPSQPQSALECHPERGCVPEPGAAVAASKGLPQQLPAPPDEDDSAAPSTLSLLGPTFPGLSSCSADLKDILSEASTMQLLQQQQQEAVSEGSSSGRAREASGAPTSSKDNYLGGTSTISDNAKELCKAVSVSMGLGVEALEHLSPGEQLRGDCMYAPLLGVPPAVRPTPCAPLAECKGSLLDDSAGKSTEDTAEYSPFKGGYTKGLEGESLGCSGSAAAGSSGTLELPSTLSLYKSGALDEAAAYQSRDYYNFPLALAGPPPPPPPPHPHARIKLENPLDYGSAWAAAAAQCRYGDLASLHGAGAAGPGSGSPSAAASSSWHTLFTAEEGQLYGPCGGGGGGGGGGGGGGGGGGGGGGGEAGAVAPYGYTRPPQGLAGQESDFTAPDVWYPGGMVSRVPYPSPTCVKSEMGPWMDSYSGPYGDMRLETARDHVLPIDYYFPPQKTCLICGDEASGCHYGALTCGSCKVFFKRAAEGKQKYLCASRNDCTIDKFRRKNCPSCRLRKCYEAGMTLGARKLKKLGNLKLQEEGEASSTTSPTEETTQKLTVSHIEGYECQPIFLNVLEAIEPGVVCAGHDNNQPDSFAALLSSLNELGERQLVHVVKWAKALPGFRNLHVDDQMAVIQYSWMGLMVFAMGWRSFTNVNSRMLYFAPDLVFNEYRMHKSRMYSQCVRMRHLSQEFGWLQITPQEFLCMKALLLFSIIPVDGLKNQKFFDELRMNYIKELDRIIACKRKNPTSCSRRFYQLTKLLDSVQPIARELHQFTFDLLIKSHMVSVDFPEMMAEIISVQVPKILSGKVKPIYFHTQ

For test [13], the target named is Estrogen receptor (Homo sapiens) (UniProt P03372). Briefly: qHTS assay to identify small molecule antagonists of the estrogen receptor alpha (ER-alpha) signaling pathway using the BG1 cell line in the presence of 0.1 nM 17-beta-estradiol (AID 1259244). Note: nearly all actives have a fitted effect of over 50% in size. Note: potency is the fitted concentration of half-maximal effect. The method in brief: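 Reporter is a stably transfected luciferase under four estrogen responsive elements in VM7Luc4E2 cells expressing native full-length ER-alpha; inhibition of 0.1 nM (final) 17beta-estradiol-driven signal over 22 h is read by luminescence.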
Estrogen receptor (Homo sapiens), sequence (P03372 whole entry, looked up): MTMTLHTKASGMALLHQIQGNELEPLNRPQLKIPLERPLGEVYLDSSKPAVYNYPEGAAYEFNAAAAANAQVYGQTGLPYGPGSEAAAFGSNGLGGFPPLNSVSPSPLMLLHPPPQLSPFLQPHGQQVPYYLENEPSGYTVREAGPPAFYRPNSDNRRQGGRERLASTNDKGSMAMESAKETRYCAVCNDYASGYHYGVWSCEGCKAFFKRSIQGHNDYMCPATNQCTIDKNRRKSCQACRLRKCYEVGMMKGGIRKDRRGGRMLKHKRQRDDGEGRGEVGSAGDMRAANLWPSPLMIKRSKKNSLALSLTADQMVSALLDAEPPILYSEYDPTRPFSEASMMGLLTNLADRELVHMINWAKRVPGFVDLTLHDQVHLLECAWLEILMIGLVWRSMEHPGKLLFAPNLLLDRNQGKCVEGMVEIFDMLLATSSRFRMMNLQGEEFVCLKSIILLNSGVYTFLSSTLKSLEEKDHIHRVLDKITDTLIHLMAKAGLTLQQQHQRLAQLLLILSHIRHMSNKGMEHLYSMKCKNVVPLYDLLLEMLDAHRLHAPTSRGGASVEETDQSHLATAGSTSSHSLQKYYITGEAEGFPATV

Test [14] is described as follows: qHTS assay to identify small molecule HDAC inhibitors (AID 1259364). Note: potency is the fitted concentration of half-maximal effect.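 Note: wild-type HCT-116 cells with endogenous class I/II HDAC activity; nearly all actives have a fitted effect of over 45% in size.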 The method in brief:
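Quantitative high-throughput format: overnight-seeded HCT-116 cells got compounds for 2 hr at 37C; HDAC-Glo I/II reagent added, 30 min RT, luminescence measured.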

A short description of test [15]: qHTS assay to identify small molecule HDAC inhibitors - cell viability counter screen (AID 1259365). Summed up:
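CellTiter-Glo luminescence (30 min, room temperature) reported viability after a 2 h compound exposure at 37 C. Cells: wild-type HCT-116, 1,500 per well, seeded the night before.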

Test [16] can be described thus: qHTS assay to identify small molecule agonists of the sonic hedgehog signaling (Shh) pathway - cell viability counter screen (AID 1259366). Note: nearly all actives have a fitted effect of over 50% in size. Note: potency is the fitted concentration of half-maximal effect. Summed up:
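Cytotoxicity counter screen: CellTiter-Fluor reagent added after 23 h compound exposure, then 1 h at 37C and fluorescence read. Cells were 3T3 Gli1-Luc, seeded 2,000 per well and dosed 4 h post-plating.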

A short description of test [17]: qHTS assay to identify small molecule antagonists of the sonic hedgehog signaling (Shh) pathway - cell viability counter screen (AID 1259367). Note: nearly all actives have a fitted effect of over 55% in size. Summed up:
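Tox21 library chemicals were tested on a Gli1-Luc NIH/3T3 clone (2,000 cells/well) stimulated by conditioned medium; viability was quantified as fluorescence from CellTiter-Fluor reagent added at 23 hr.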

The nature of test [18]: qHTS RealTime-Glo MT Cell Viability Assay in HEK293 cells - 24 hour (AID 1224886). Note: nearly all actives have a fitted effect of over 50% in size. Note: potency is the fitted concentration of half-maximal effect. Summed up:
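HEK293 cells were seeded at 600 cells/well together with NanoLuc luciferase and cell-permeant prosubstrate, preincubated 5 h at 37 C/5% CO2, then given compound in DMSO by pintool. Luminescence from viable-cell prosubstrate reduction was read repeatedly over 40 h.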

Test [19] is described as follows: qHTS assay to identify small molecule phospholipidosis (PLD) inducers (AID 1259344; active = well fitted curve in the direction sought with a large enough effect; an effect the other way counts as inactive or inconclusive). The method in brief:
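Image-based: LipidTOX Red pit count/intensity per well and per cell; HepG2, 24 h compound at 37 C, PFA fixation, Hoechst counterstain.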

Test [20] is described as follows: qHTS RealTime-Glo MT Cell Viability Assay in HepG2 cells - 16 hour (AID 1224885). Note: nearly all actives have a fitted effect of over 50% in size. Summed up: as §4

In the case of `O=c1c(-c2ccc(O)cc2)coc2cc(O)ccc12`, the Potency result in test [1], in test [2], in test [3], in test [4], in test [5] and in test [6] was “inactive” throughout. Also, the Potency result in test [7], in test [8], in test [9], in test [10], in test [11] and in test [13] was “inactive” each time. Further, the Potency result in [16] and in test [17] was “inactive” in each case. Further, the outcome in test [12] and in [15] was inactive. Further, the Potency in test [14] is 5.39 µM (active) and 6.11 µM (active).

Take `Oc1ccc2ccccc2c1N=Nc1ccccc1`: the Potency entry in test [1], in [2], in test [3], in [4], in [5] and in [18] was “inactive” each time. Further, the Potency entry in test [7], in test [8], in test [9], in [13] and in [17] was “inactive” each time. The Potency in [10] was 30.6 µM (active); in test [14] it was 21.7 µM (active) and 15.4 µM (active); in test [16], 34.3 µM (active). For the same compound, in test [15], the outcome was inactive.

Turning to `CC1=C(CC(=O)O)c2cc(F)ccc2/C1=C\c1ccc(S(C)=O)cc1` (stereo not drawn), the Potency entry in [1], in [2], in [3], in test [4], in [5] and in [18] was “inactive” in each case. For the same compound, the Potency entry in test [6], in test [7], in [8], in [9], in test [10] and in test [11] was “inactive” throughout. For the same compound, the Potency result in test [14], in [16] and in test [17] was “inactive” each time. The result in [19] and in test [15] was inactive.

Turning to `Nc1nc2ncc(CNc3ccc(C(=O)N[C@@H](CCC(=O)O)C(=O)O)cc3)nc2c(=O)[nH]1`, the Potency entry in [1], in test [2], in test [3], in [4], in test [18] and in test [6] was “inactive” throughout. The Potency entry in test [7], in test [8], in [9], in test [10], in test [11] and in [14] was “inactive” throughout. The Potency result in test [16] and in test [17] was “inactive” in each case. In addition, the result in test [12], in [19] and in [15] was inactive.

`NCCNCCNCCNCCN`: the Potency result in [1], in [2], in test [3], in [4], in test [20] and in test [18] was “inactive” throughout. Moreover, the Potency result in test [6], in [7], in test [8], in test [9], in test [10] and in test [11] was “inactive” in each case. For the same compound, the Potency result in test [14], in test [16] and in test [17] was “inactive” each time. For the same compound, the result in test [12], in [19] and in test [15] was inactive.

For the compound `C=C1CC[C@H](O)CC1=C/C=C1\CCC[C@]2(C)[C@@H]([C@H](C)/C=C/[C@H](C)C(C)C)CC[C@@H]12`, the Potency entry in test [1], in test [2], in test [3], in test [4], in [20] and in [7] was “inactive” throughout. Besides, the Potency entry in test [8], in [9], in [10], in test [11], in test [14] and in test [16] was “inactive” each time. In test [18], the Potency was 43.6 µM (active). Further, the result in [19] and in test [15] was inactive.

`Oc1c(Cl)cc(Cl)c(Cl)c1Cl`: the Potency result in test [1], in [2], in [3], in test [4], in [20] and in test [7] was “inactive” in each case. The Potency entry in [8], in [9], in test [10], in [11], in [14] and in test [16] was “inactive” each time. In test [17], the Potency entry is “inactive”. The Potency in test [13] is 47.5 µM (active) and 61.1 µM (active). Besides, the outcome in [15] was inactive.

`CCCCC/C=C\C/C=C\CCCCCCCC(=O)OC`: the Potency entry in test [1], in test [2], in test [3], in test [4], in test [20] and in test [18] was “inactive” each time. Besides, the Potency entry in test [6], in test [7], in test [8], in test [9], in [10] and in test [11] was “inactive” throughout. Also, the Potency entry in test [13], in [14], in test [16] and in [17] was “inactive” in each case. Moreover, in test [15], the call was inactive.

`CC(C)NCC(O)COc1cccc2ccccc12` (stereo not drawn): the Potency entry in [1], in test [2], in test [3], in test [5], in [20] and in [18] was “inactive” in each case. Besides, the Potency result in test [6], in test [7], in [8], in test [9], in [10] and in test [11] was “inactive” in each case. The Potency entry in test [14], in [16] and in test [17] was “inactive” in each case. Besides, the call in test [15] was inactive.

Take `CS(=O)(=O)Nc1ccc([N+](=O)[O-])cc1Oc1ccccc1`: the Potency result in test [2], in test [3], in [4], in test [5], in test [18] and in [6] was “inactive” throughout. Moreover, the Potency entry in test [7], in test [9], in test [11] and in [14] was “inactive” throughout. Further, the call in test [19] and in test [15] was inactive.

Turning to `CC(=O)Nc1ccc(C(=O)O)cc1`, the Potency entry in [1], in test [2], in test [3], in test [4], in test [20] and in [18] was “inactive” throughout. Further, the Potency entry in test [6], in test [7], in test [8], in test [9], in test [10] and in test [11] was “inactive” each time. The Potency entry in [13], in [14], in [16] and in [17] was “inactive” in each case. The outcome in test [19] and in [15] was inactive.

Regarding `OC1CCCC1`, the Potency entry in [1], in test [2], in test [3], in test [4], in test [20] and in [18] was “inactive” throughout. The Potency entry in test [6], in [7], in [8], in [9], in [10] and in [11] was “inactive” throughout. The Potency result in [13], in [14], in [16] and in test [17] was “inactive” throughout. Also, the call in test [15] was inactive.

`CCCCC(CC)C(=O)OCCOCCOCCOC(=O)C(CC)CCCC` (stereo not drawn): the Potency result in test [1], in test [2], in test [3], in test [4], in test [20] and in test [6] was “inactive” throughout. Further, the Potency result in test [7], in test [8], in test [9], in test [10], in [11] and in test [13] was “inactive” in each case. The Potency entry in [14], in [16] and in test [17] was “inactive” throughout. Moreover, the result in test [12] and in test [15] was inactive.

For the compound `c1ccc2ccccc2c1`, the Potency result in test [1], in [2], in test [3], in test [4], in [18] and in test [6] was “inactive” in each case. Further, the Potency entry in test [7], in test [8], in [9], in test [10], in test [11] and in test [13] was “inactive” each time. Moreover, the Potency entry in test [14], in test [16] and in test [17] was “inactive” in each case. Moreover, the compound was classed as inactive in test [19] and in [15].
